Measured values from PubChem BioAssay AID1159580 (chemical genetic matrix, 2015).
Where “and” joins values, the source holds several entries; their conditions need not be identical. Equal entries are not always repeated. Out of some 5,500 compounds screened, about 2,000 (36%) were called active. Not shown: some 18% with an inconclusive outcome. Rule as the data show it: active = normalized growth mostly below about 0.91 (no sharp cut-off); inconclusive = no clear call, values can overlap the other calls; inactive = mostly above about 0.92. Some of the results follow.

Test: chemical genetic growth profiling, strain panel (AID 1159580);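 also: tested at 20 µM; growth read once vehicle control cultures reached saturation at 30 °C; 1 = growth at the plate median or of vehicle wells; lower values mean less growth of the strain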
Details: S. cerevisiae deletion strains, growth OD

Measured: normalized growth

CC1(C)S[C@@H]2[C@H](NC(=O)Cc3ccccc3)C(=O)N2[C@H]1C(=O)O
inactive: locus YAL021C, strain ccr4, hits give low values 1.03 | locus YAL026C, strain drs2, hits give low values 1.04 | locus YAL030W, strain snc1, hits give low values 1.03 | locus YBL061C, strain skt5, hits give low values 1.04 | locus YBR009C, strain hhf1, hits give low values 1.03 | locus YBR021W, strain FUR4, hits give low values 1.01 | locus YBR023C, strain chs3, hits give low values 1.04 | locus YBR171W, strain sec66, hits give low values 1.04 | locus YBR229C, strain ROT2, hits give low values 1 | locus YBR231C, strain swc5, hits give low values 1.02 | locus YBR279W, strain paf1, hits give low values 1.02 | locus YCL011C, strain gbp2, hits give low values 1.04 | locus YCL016C, strain dcc1, hits give low values 1.03 | locus YCL029C, strain bik1, hits give low values 1.02 | locus YCL061C, strain MRC1, hits give low values 1.02 | locus YCL069W, strain vba3, hits give low values 1.04 | locus YCR088W, strain abp1, hits give low values 1.03 | locus YDL005C, strain med2, hits give low values 1.02 | locus YDL035C, strain GPR1, hits give low values 1.01 | locus YDL040C, strain nat1, hits give low values 1.03 | locus YDL074C, strain BRE1, hits give low values 1.01 | locus YDL101C, strain DUN1, hits give low values 1.01 | locus YDL134C, strain PPH21, hits give low values 1 | locus YDL185W, strain tfp1, hits give low values 1 | locus YDL192W, strain arf1, hits give low values 1.02 | locus YDR001C, strain nth1, hits give low values 1.01 | locus YDR069C, strain doa4, hits give low values 1 | locus YDR101C, strain arx1, hits give low values 1.02 | locus YDR137W, strain rgp1, hits give low values 1.03 | locus YDR150W, strain NUM1, hits give low values 1 | locus YDR159W, strain sac3, hits give low values 1.02 | locus YDR162C, strain NBP2, hits give low values 1.01 | locus YDR195W, strain ref2 1.01 | locus YDR297W, strain sur2, hits give low values 1.01 | locus YDR318W, strain mcm21, hits give low values 1.02 | locus YDR334W, strain swr1, hits give low values 1.04 | locus YDR335W, strain msn5, hits give low values 1.03 | locus YDR388W, hits give low values 1.02 | locus YDR392W, strain spt3, hits give low values 0.994 | locus YDR502C, strain sam2, hits give low values 1.02 | locus YEL003W, strain gim4, hits give low values 1.03 | locus YEL037C, strain rad23, hits give low values 1.03 | locus YEL061C, strain CIN8 (second series), hits give low values 1.02 | locus YEL061C, strain CIN8, hits give low values 1 | locus YER015W, strain faa2, hits give low values 1.03 | locus YER016W, strain bim1, hits give low values 1.02 | locus YER110C, hits give low values 1.03 | locus YER111C, strain swi4, hits give low values 1.01 | locus YER155C, strain BEM2 (second series), hits give low values 1.03 | locus YER155C, strain BEM2, hits give low values 0.999 | locus YER167W, strain BCK2, hits give low values 1 | locus YFR010W, strain ubp6, hits give low values 1.03 | locus YGL078C, strain dbp3, hits give low values 1.01 | locus YGL086W, strain mad1, hits give low values 1.01 | locus YGL167C, strain pmr1, hits give low values 1.04 | locus YGL173C, strain kem1, hits give low values 1.05 | locus YGL227W, strain vid30, hits give low values 1.05 | locus YGL240W, strain doc1, hits give low values 0.993 | locus YGL248W, strain PDE1, hits give low values 1.01 | locus YGL253W, strain hxk2, hits give low values 1.04 | locus YGR078C, strain PAC10, hits give low values 1.01 | locus YGR135W, strain pre9, hits give low values 1.02 | locus YGR252W, strain gcn5, hits give low values 0.994 | locus YHR013C, strain ard1, hits give low values 1.03 | locus YHR027C, strain rpn1, hits give low values 1.01 | locus YHR030C, strain SLT2, hits give low values 1.01 and 0.977 | locus YHR079C, strain IRE1 (second series), hits give low values 1.03 | locus YHR079C, strain IRE1, hits give low values 0.981 | locus YHR094C, strain hxt1, hits give low values 1.02 | locus YHR129C, strain ARP1, hits give low values 0.999 | locus YHR142W, strain chs7, hits give low values 1.06 | locus YHR200W, strain rpn10, hits give low values 1.02 | locus YIL066C, strain RNR3, hits give low values 1 | locus YIL073C, strain SPO22, hits give low values 1.05 | locus YIL125W, strain kgd1, hits give low values 1.01 | locus YIR030C, strain dcg1, hits give low values 1.02 | locus YJL092W, strain hpr5, hits give low values 1.03 | locus YJL095W, strain BCK1 (second series), hits give low values 1.02 | locus YJL095W, strain BCK1, hits give low values 1 and 0.971 | locus YJL115W, strain asf1, hits give low values 1.03 | locus YJL129C, strain trk1, hits give low values 1.05 | locus YJL134W, strain LCB3, hits give low values 1.01 | locus YJL154C, strain vps35, hits give low values 1.03 | locus YJL164C, strain tpk1, hits give low values 1.04 | locus YJL166W, strain qcr8, hits give low values 1.01 | locus YJL168C, strain set2, hits give low values 1.02 | locus YJL187C, strain SWE1 (second series), hits give low values 1 | locus YJR043C, strain POL32, hits give low values 1
